# From PubChem BioAssay (NCI)
# This is part of a sample that, as a whole, favours compounds with a hit. Of some 83,000 tested, about 20% had one in any assay.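 Activity criterion: percent growth below 10, measured after cells in 96-well plates were exposed to a single compound concentration for 48 hours.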 Unmarked numbers belong to inactive results. Calls of active or inactive are those of the source.
# Experiments:
# Test in all cases: NCI-60 one-dose screen, 48 h (100 = growth as untreated, 0 = no growth, -100 = all killed)
# Settings in all cases: 10 µM unless noted
# K-562 leukemia = test system: K-562 leukemia
# MALME-3M melanoma = test system: MALME-3M melanoma
# MDA-MB-231 breast = test system: MDA-MB-231 breast
# SF-268 CNS = test system: SF-268 CNS
# SF-295 CNS = test system: SF-295 CNS
# SF-539 CNS = test system: SF-539 CNS
# UACC-257 melanoma = test system: UACC-257 melanoma
# M14 melanoma = test system: M14 melanoma
# HCT-15 colon = test system: HCT-15 colon
# HT29 colon = test system: HT29 colon
# SNB-75 CNS = test system: SNB-75 CNS
# SNB-19 CNS = test system: SNB-19 CNS
# U251 CNS = test system: U251 CNS
# PC-3 prostate = test system: PC-3 prostate
# SK-MEL-5 melanoma = test system: SK-MEL-5 melanoma
# UACC-62 melanoma = test system: UACC-62 melanoma
# LOX IMVI melanoma = test system: LOX IMVI melanoma
# SK-MEL-28 melanoma = test system: SK-MEL-28 melanoma
# DU-145 prostate = test system: DU-145 prostate
# RXF 393 renal = test system: RXF 393 renal
SMILES,growth (K-562 leukemia),growth (MALME-3M melanoma),growth (MDA-MB-231 breast),growth (SF-268 CNS),growth (SF-295 CNS),growth (SF-539 CNS),growth (UACC-257 melanoma) [%],growth (M14 melanoma),growth (HCT-15 colon),growth (HT29 colon),growth (SNB-75 CNS),growth (SNB-19 CNS) [%],growth (U251 CNS),growth (PC-3 prostate),growth (SK-MEL-5 melanoma),growth (UACC-62 melanoma),growth (LOX IMVI melanoma),growth (SK-MEL-28 melanoma) [%],growth (DU-145 prostate) [%],growth (RXF 393 renal) [%]
COc1cc(/C=N/NC(=O)c2ccc(C(F)(F)F)nc2Nc2ccc(Cl)cc2C)ccc1O,15.2%,15.1%,53.1%,34.9%,7.59% (active),30.4%,57.2,50.9%,27.9%,45.2%,19.7%,54.4,33.8%,24.8%,-61.3% (active),44.5%,33.7%,42.5,,
O=C(COc1cccc(/C=C2\Oc3ccc4ccccc4c3C2=O)c1)c1ccc([N+](=O)[O-])cc1,67.3%,67.2%,83.3%,85.6%,117%,46.5%,102,79.4%,89.5%,96.5%,81.4%,100,94.5%,75.6%,87.2%,81.1%,-30.3% (active),124,,
O=C(NCCCl)NCCN1c2nc3ccccc3cc2Sc2cc3ccccc3nc21,21.5%,60.4%,39.5%,44.2%,409%,38.3%,65.8,69.2%,51.9%,36.2%,-5.93% (active),63.9,34.8%,25.3%,9.61% (active),47.4%,49.7%,86.4,,
COc1ccc(CNC(=O)c2c(C)n([O-])c3ccc(OC)cc3[n+]2=O)cc1,90.8%,98.6%,111%,103%,239%,118%,109,107%,103%,93.2%,99.1%,97.8,96.3%,80.5%,95%,94.9%,101%,108,,
Oc1ccccc1/C=N/N1CCCCCC1,,,96.1%,99.9%,,113%,129,118%,93.7%,97.6%,80.3%,97.1,120%,,94.2%,85.9%,96%,109,108,101
CC(=O)Nc1ccc(C(=O)COc2ccc(/C=C3\CCc4ccccc4C3=O)cc2)cc1,80.4%,,103%,93.6%,104%,115%,98.9,115%,102%,104%,116%,106,98.6%,88.8%,98%,99.7%,99.9%,122,,
COc1ccc2nc(N/N=C(\C)c3ccccn3)cc(C)c2c1,-51.5% (active),-24% (active),-63.1% (active),-2.13% (active),-81.2% (active),-90.6% (active),16.7,-78.7% (active),-48.5% (active),-45.5% (active),-7.43% (active),23.9,-85.5% (active),12.9%,-86.2% (active),-44.2% (active),-99.1% (active),20,,
O=C(COc1ccc(/C=C2\Oc3ccc4ccccc4c3C2=O)cc1)c1ccc(Cl)cc1,89.7%,110%,113%,97.6%,96.9%,93.1%,103,95%,92%,87.2%,83%,98.3,94.7%,93.8%,92.6%,94.3%,53.7%,112,,
COc1cccc(C2=NN(C(C)=O)C(c3cc(OC)c(OC)c(OC)c3)C2)c1 (stereo not drawn),9.66% (active),65.9%,41.3%,38.6%,193%,7.59% (active),48.3,16.8%,,8.66% (active),-30.1% (active),26.9,31.1%,16.9%,15.7%,51.7%,48.6%,40.9,,
CC(=O)Nc1ccc(C(=O)COc2cccc(/C=C3\CCc4ccccc4C3=O)c2)cc1,36.8%,19.6%,90%,90.1%,486%,96.7%,89.8,104%,89%,101%,78.7%,94.1,83.4%,76.1%,64.4%,83.6%,71.5%,109,,
CCCCN1c2nc3ccccc3cc2Sc2cc3ccccc3nc21,99.4%,117%,76.4%,91.7%,768%,100%,104,103%,94.9%,95.2%,107%,107,109%,78.6%,82.1%,91.7%,103%,116,,
COc1ccc2c(c1)CC/C(=C\c1ccc(OCC(=O)Nc3nc4ccccc4s3)cc1)C2=O,84.7%,92.5%,82.5%,89.6%,95%,73.7%,96.5,89%,102%,103%,95.2%,100,81.4%,74.1%,91.6%,86%,-88.6% (active),112,,
Cc1cc(Cl)ccc1Nc1nc(C(F)(F)F)ccc1C(=O)N/N=C/c1ccc(Cl)cc1,5.71% (active),-0.888% (active),-22.5% (active),10.4%,-41.8% (active),0.0279% (active),16.6,0.962% (active),5.02% (active),3.44% (active),-21.9% (active),14.6,2.95% (active),-2.59% (active),-13.8% (active),-0.152% (active),0.0613% (active),20.9,,
COc1ccc(C(=O)COc2ccc(/C=C3\Oc4ccc5ccccc5c4C3=O)cc2)cc1,83%,85.5%,97%,104%,102%,72.5%,98.3,,,111%,75.5%,85,99.5%,81%,95.7%,95.9%,93.5%,105,,
CCOC(=O)c1sc(NC(=O)COc2ccc(/C=C3\CCc4cc(OC)ccc4C3=O)cc2)nc1C,71.7%,,94.1%,80.1%,118%,95.1%,93.7,106%,102%,85.8%,105%,96.1,91.2%,79.5%,96.6%,95.2%,-88.1% (active),118,,
